Measurements taken from PubChem BioAssay AID1852 (Sanford-Burnham Center for Chemical Genomics, 2009).
The whole screen tested about 2,500 compounds, of which about 1,100 (44%) were called active.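 How the source made its calls: active means inhibition above 50% at 4 µM in the single-point screen; inactive means inhibition of 50% or less.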 So high a share suggests a set chosen from earlier hits. The list shows a part of the results.

Experiment: TNF-a-driven NF-kB reporter inhibitors, primary screen, selectivity assay for NOD1/NOD2 signaling inhibitor project, cell-based, HEK293T NF-kB-Luc, luminescence (AID 1852)
Settings: TNF-a induced, 14 h, at 4 µM, stronger effect = higher value

inhibition, active:
CC(=O)NC(c1ccc2ccccc2c1)c1ccc2cccnc2c1O (centres undefined) 75.2%
CC(=C/c1ccccc1)/C=N/n1c(-c2ccncc2)n[nH]c1=S 94.4%
Cc1c(C(=O)N/N=C/c2c(O)ccc3ccccc23)nnn1-c1nonc1N 89%
Cc1ccc(OCCN2CCN(c3ncnc4sc(C)c(C)c34)CC2)cc1 63%
Cc1ccc(C(=O)N/N=C/c2c(O)ccc3ccccc23)cn1 73.2%
Oc1cccc2ccc(/C=C/c3ccccc3Br)nc12 51.4%
CCOc1ccc(S(=O)(=O)Nc2cnc3ccccc3c2)cc1 81.5%
CCn1nc(C)cc1C(=O)NC1CCCc2c1cnn2-c1ccc(C)c(C)c1 (centres undefined) 58.9%
COc1ccc(-c2cc(C(F)(F)F)nc(S(C)(=O)=O)n2)cc1 77.6%
O=c1cc(C(F)(F)F)[nH]c2ccc(OC(F)(F)F)cc12 78.8%
O=C(Nc1nnc(SCc2ccc(F)cc2)s1)c1ccccn1 109%
COCCN(C(=O)CCl)C(C(=O)NC1CCCCC1)c1ccccc1C (centres undefined) 56.7%
COc1cc(OC)cc(-c2cc3nc(C)c(CCC(=O)O)c(C)n3n2)c1 85.7%
N=C1SC(c2ccccc2)C(=O)N1c1ncc(Cc2ccccc2Cl)s1 (centres undefined) 106%
Cc1ccc(C)c(NC(=O)CSc2nc3nc(-c4cccs4)cc(C(F)(F)F)c3c(=O)[nH]2)c1 86.9%
CCOC(=O)C1=C(Cc2ccc(C)cc2)C(=O)c2ccccc2C1=O 61.3%
Cc1ccc(C(=O)OCn2ncc(Cl)c(Cl)c2=O)cc1 88.1%
CCOc1ccc(/C=C/C(O)=C2/C(=O)N(C)C3(C)CC2c2ccccc2O3)cc1OC (centres undefined) 51.8%
COc1ccc2[nH]c(=O)c3c(c2c1)OC(C)(C)C=C3 74.7%
Cc1ccc(N=Nc2ccc(O)c3ncccc23)cc1C 105%
CCCCN(C)S(=O)(=O)c1ccc(C(=O)Nc2nnc(-c3cccs3)o2)cc1 55.8%
Cn1c(=O)c2c(nc(NCc3ccco3)n2C/C=C/c2ccccc2)n(C)c1=O 78.2%
O=S(=O)(Nc1ccc(O)c2ccccc12)c1ccc(Br)cc1 101%
COc1ccc(NC(=O)/C(Cl)=C(/Cl)S(=O)Cc2ccccc2Cl)cn1 (centres undefined) 98.2%
NC(=S)N/N=C\c1c(OCc2ccccc2Cl)ccc2ccccc12 66%
Cc1[nH]c2ccccc2c1C(=O)CCl 95.3%
O=C(N/N=C/c1c(O)ccc2ccccc12)c1cccnc1 101%
Cc1ccc(NC(=O)CCC(=O)N/N=C/c2ccccc2O)cc1 58.1%
CCOC(=O)c1oc2ccc(S(=O)(=O)n3nc(-c4ccc(OC)cc4)cc3N)cc2c1C 60.2%
O=C(COC(=O)c1ccccc1C(=O)c1ccc(Cl)c([N+](=O)[O-])c1)NC1CC1 73.1%
O=c1cc(CSc2ccc(Cl)cc2)nc(-c2ccccn2)[nH]1 102%
COc1ccc(N=C2NC(=O)/C(=C/c3ccc(O)c(OC)c3)S2)cc1 70.8%
c1ccc(CNc2ncnc3scc(-c4cccs4)c23)nc1 57.5%
Cn1nccc1C(=O)NC1CCCc2c1cnn2-c1ccc(C(C)(C)C)cc1 (centres undefined) 72.8%
COC(CN(C(=O)CCl)C(C(=O)NC1CCCCC1)c1ccccc1C)OC (centres undefined) 63.2%
O=C(/C(=C\c1ccccc1)c1nc2ccccc2[nH]1)c1ccc(Cl)cc1 94.9%
CC1CCc2nc(N)c(C#N)c(-c3cccnc3)c2C1 (centres undefined) 85.3%
COc1ccc(-c2c[n+]3c(n2-c2ccc(C)cc2)CCCCC3)cc1 50.3%
Cn1c(=O)c(C(=O)CCl)c(N)n(Cc2ccccc2)c1=O 72.4%
CC1CCN(Cc2c(C(=O)N/N=C/c3cc(Br)ccc3O)nnn2-c2nonc2N)CC1 95.1%
O=C(NCc1ccccc1)C1=C[C@@H](c2csc3ccccc23)C[C@@H](OCCCCO)O1 69.1%
Cc1ccc2oc(Nc3nc(-c4ccccc4)cc(=O)[nH]3)nc2c1 93%

inhibition, inactive:
O=[N+]([O-])c1cccc(/C=N\N=C2c3ccccc3-c3ccccc32)c1O 7.7%
COc1ccc(-c2cc(C)no2)cc1S(=O)(=O)N1CCN(c2ccc([N+](=O)[O-])cc2)CC1 44.5%
CC1CC(C)CN(C(=O)CSc2nc(Cc3cccs3)nc3ccccc23)C1 (centres undefined) -34.3%
COc1cc2c(cc1OC)C(c1ccc(-c3cc(Cl)ccc3Cl)o1)=NCC2 26.5%
COc1ccccc1Nc1nc(N)nc(CCl)n1 28%
Cc1ccc(NC(=O)Nc2cccc([N+](=O)[O-])c2)cc1F -50.5%
O=[N+]([O-])c1cc(Cl)cc(/C=N\Nc2ccccn2)c1O 48.8%
Cc1cc(C(=O)COc2cccnc2[N+](=O)[O-])c(C)n1-c1ccccc1F 38.6%
O=C(COc1ccc2ccccc2c1)Nc1ccc(Br)cc1C(=O)O -2.8%
Cc1cc(NC(=O)/C=C/c2ccc(F)cc2)n(-c2nc3ccccc3[nH]2)n1 -3.9%
Cc1csc(NC(=O)c2cc([N+](=O)[O-])cc([N+](=O)[O-])c2)n1 -6.5%
Clc1ccccc1Cc1noc(CN2CCN(c3cnccn3)CC2)n1 7.7%
O=C1Nc2cc(C(=O)N3CCN(c4ccccn4)CC3)ccc2S/C1=C\c1ccccc1 3%
COc1ccc2cc3cc(C(=O)NCCc4ccc(OC)c(OC)c4)oc3nc2c1 -4.4%
C#CC(C)(C)NC(=O)CSc1nc2c(c(=O)n(C)c(=O)n2C)n1CCCC 24.1%
COc1ccc(S(=O)(=O)NC(C)C(=O)Nc2cccc([N+](=O)[O-])c2)cc1 (centres undefined) 36.7%
CCc1c(C)nc2ccc(Br)cc2c1SCCC#N 43.8%
CCCCCCc1cc2cc(-c3nnc(-c4ccccc4O)o3)c(=O)oc2cc1O 22.1%
CC1(C)C=C2[C@H]3CC[C@@H]4[C@@]5(C)CCC(=O)C(C)(C)[C@@H]5CC[C@@]4(C)[C@]3(C)CC[C@@]2(C(=O)O)CC1 1.3%
CCC(C(=O)Nc1cccnc1)c1ccccc1 (centres undefined) 3.6%
Cc1cc(/C=C2\SC(=S)N(C)C2=O)c(C)n1-c1cccc(O)c1 -111%
CCOc1ccc(NC(=O)c2ccc(CN3CCc4ccccc4C3)cc2)cc1 3%
Oc1cc2c(cc1C(c1ccc(Br)cc1)N1CCCC1)OCO2 (centres undefined) -3.2%
c1cnc(N2CCN(c3ccc4ccccc4n3)CC2)nc1 -118%
O=C(Nc1ccc2oc(-c3cccnc3)nc2c1)c1ccc([N+](=O)[O-])o1 43.1%
Cc1ccn2cc(-c3cc4ccccc4oc3=O)nc2c1 -79.5%
CCN1C(=O)C(CC(=O)Nc2cccc(C(C)=O)c2)S/C1=N\c1ccccn1 (centres undefined) -2.9%
COc1ccc(/C=N/NS(=O)(=O)c2ccc(F)cc2)cc1COc1cc(F)ccc1[N+](=O)[O-] 12.7%
COc1cccc(NC(=O)c2oc3ccc(S(=O)(=O)N4CCOCC4)cc3c2C)c1 -31.8%
Cc1ccc(NS(=O)(=O)c2cc(NC(=O)c3ccc4c(c3)NC(=O)CS4)ccc2C)c(C)c1 3.2%
O=C(Nc1sc2c(c1C(=O)O)CCCC2)c1ccc(F)cc1 -13.9%
COC(=O)c1cccc(NS(=O)(=O)c2cccs2)c1C 7.7%
COc1ccc(OC)c(/C=C2\S/C(=N/NC(=O)c3ccc4ccccc4c3)NC2=O)c1 -2.1%
CCN(CC)S(=O)(=O)c1cccc(C(=O)Nc2nc3cc4c(cc3s2)OCCO4)c1 22%
COc1cccc2cc(C(=O)C3=C(O)C(=O)N(c4cc(C)on4)C3c3cccs3)oc12 (centres undefined) -0.9%
NC(=O)c1c(NC(=O)C(=O)N2CCOCC2)sc2c1CCCC2 29.8%
Cc1onc(-c2ccccc2)c1C(=O)Nc1ncc([N+](=O)[O-])s1 48.5%
Cc1ccc(C)c(N=Nc2ccc(O)c3ncccc23)c1 42.5%
Cc1ccc(/C=C2\SC(=S)N(C(Cc3ccccc3)C(=O)O)C2=O)cc1 (centres undefined) 25.1%
COc1ccc(CCNC(=O)c2cc(=O)c3cc(C)ccc3o2)cc1OC 19.4%
O=C(Nc1ccc2nc3n(c(=O)c2c1)CCCCC3)c1cc([N+](=O)[O-])ccc1F 37.4%
Cc1cc(C(=O)N/N=C/c2ccc([N+](=O)[O-])s2)c2ccccc2n1 37.2%
COc1ccc(N2C(=O)C(Cl)=C(Oc3cccc(OC)c3)C2=O)cc1 13%
COCCC1CCCCN1C(=O)c1cc(COc2ccc(-n3cncn3)cc2)on1 (centres undefined) 15.4%
Cc1nc2ccc(NC(=O)CCS(=O)(=O)c3ccccc3)cc2s1 -1.1%
C/C=C/Cn1c(SCCCc2ccccc2)nc2c1c(=O)[nH]c(=O)n2C 5.5%
C=CCn1c(O)c(N=NC(=S)Nc2cccc(OC)c2)c2ccccc21 12%
Cc1cccc(CN2CCN(C(=O)CCl)CC2)c1 36%
CCc1cc2c3c(c1)C(C)CC(C)(C)N3C(=O)/C2=C1\SC(=O)NC1=O (centres undefined) 6.9%
O=C(CN(Cc1ccc(Cl)cc1)C(=O)CNS(=O)(=O)c1ccc(F)cc1)NCC1CCCO1 (centres undefined) 38.4%
CN(C)c1ccc(-c2noc(C3CCN(S(=O)(=O)c4cccc(Cl)c4)CC3)n2)cc1 31%
Cc1noc2ncnc(Oc3ccc(Cl)cc3Cl)c12 -0.2%
CC(=O)Nc1ccc(C(=O)Nc2nc(-c3cc(C)n(Cc4ccccc4)c3C)cs2)cc1 20.1%
Cc1ccc(NC(=O)Nc2nnc(-c3ccncc3)s2)cc1 27.4%
O=C(c1ccc(S(=O)(=O)c2cccc(Cl)c2)c([N+](=O)[O-])c1)N1CCN(c2ccccn2)CC1 35.5%
CC(C)Cc1ccc(C(C)C(=O)Nc2cccnc2)cc1 (centres undefined) 22.5%
COc1ccc(-c2csc3ncnc(NCCO)c23)cc1 49.8%
